Assay results from PubChem BioAssay (NCI).
This is part of a sample that, as a whole, favours compounds with a hit. Of some 79,000 tested, about 15% had one in any assay. The source made the active and inactive calls. No stated cut-off is given here; in the data, active means growth inhibition above about 70%; inactive means the rest.

Assays:
[1] = NCI Yeast Anticancer Drug Screen. Data for the rad50 strain (AID 155);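 further: 0% = growth of vehicle-only cultures of the same strain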; conditions: S. cerevisiae rad50 strain growth inhibition, stronger effect = higher value
How it was run: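 Yeast carrying a defined DNA repair defect were exposed to test compounds, and growth was compared with vehicle-treated controls to give percent inhibition.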

[2] = NCI Yeast Anticancer Drug Screen. Data for the mec2-1 strain (AID 157); conditions: S. cerevisiae mec2-1 strain, stronger effect = higher value
How it was run: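 Readout is yeast growth inhibition, normalised to vehicle-treated controls, in the mec2-1 strain exposed to compound.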

[3] = NCI Yeast Anticancer Drug Screen. Data for the sgs1 mgt1 strain (AID 161);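 further: 0% = growth of cultures given vehicle only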; conditions: S. cerevisiae sgs1 mgt1 strain, stronger effect = higher value
How it was run: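 This yeast growth screen uses a strain with defined DNA-repair lesions; compound-treated growth is compared with vehicle-treated growth.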

[4] = NCI Yeast Anticancer Drug Screen. Data for the cln2 rad14 strain (AID 165);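 further: 0% = growth equal to vehicle treated cultures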; conditions: S. cerevisiae cln2 rad14 strain, stronger effect = higher value
How it was run: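 Relative to vehicle controls, growth inhibition of compound-treated cln2 rad14 yeast was recorded.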

[5] = NCI Yeast Anticancer Drug Screen. Data for the bub3 strain (AID 167); conditions: S. cerevisiae bub3 mutant strain, stronger effect = higher value
How it was run: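 Compounds were applied to a genetically altered yeast strain carrying a cell-cycle control defect. Growth inhibition was scored against vehicle-treated controls.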

[6] = NCI Yeast Anticancer Drug Screen. Data for the mlh1 rad18 strain (AID 175); conditions: S. cerevisiae mlh1 rad18 strain growth inhibition, stronger effect = higher value
How it was run: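 Test agents were incubated with a yeast strain of defined genotype (DNA damage repair defect). Inhibition of growth was derived by comparison with vehicle-exposed cultures.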

[7] = at 5.0 µM (retest, dose inferred, filed as 0.5)
[8] = at 50.0 µM (retest, dose inferred, filed as 5.0)

Measured: growth inhibition

CCOC(=O)C(=O)N1C(C)=C(C(=O)OCC)CC(C(=O)OCC)=C1C
inactive: [1]; [7] 35% | [1]; [8] 44% | [1]; at 50.0 µM -24.6% | [2]; [7] 18% | [2]; [8] 19% | [2]; at 50.0 µM -26.2% | [3]; [7] 30% | [3]; [8] 32% | [3]; at 50.0 µM -17.8% | [4]; [7] 29% | [4]; [8] 18% | [4]; at 50.0 µM -34% | [5]; [7] 27% | [5]; [8] 25% | [5]; at 50.0 µM -8.45% | [6]; [7] 32% | [6]; [8] 31% | [6]; at 50.0 µM -44.1%

COC1(OC)C2(Cl)C(Cl)=C(Cl)C1(Cl)C1C2C2CC1(C(=O)O)c1ccccc12 (configuration not stated)
active: [1]; at 50.0 µM 92% | [2]; at 50.0 µM 93.4% | [3]; at 50.0 µM 93% | [4]; at 50.0 µM 91.5% | [5]; at 50.0 µM 90.8% | [6]; at 50.0 µM 90.5%
inactive: [1]; [7] 29% | [1]; [8] 29% | [2]; [7] 23% | [2]; [8] 23% | [3]; [7] 17% | [3]; [8] 17% | [4]; [7] 26% | [4]; [8] 26% | [5]; [7] 26% | [5]; [8] 26% | [6]; [7] 41% | [6]; [8] 41%

O=C(CN1CCCC1)Nc1nc(-c2ccc(Cl)cc2)cs1
active: [3]; [8] 87% | [5]; [8] 88% | [6]; [8] 82%
inactive: [1]; [7] 55% | [1]; [8] 69% | [1]; at 50.0 µM 50.5% | [2]; [7] 37% | [2]; [8] 53% | [2]; at 50.0 µM 35.7% | [3]; [7] 54% | [3]; at 50.0 µM 67.5% | [4]; [7] 39% | [4]; [8] 57% | [4]; at 50.0 µM 48.3% | [5]; [7] 45% | [5]; at 50.0 µM 67.6% | [6]; [7] 65% | [6]; at 50.0 µM 64.2%

O=[N+]([O-])c1ccc(Sc2ccc([N+](=O)[O-])o2)cc1
active: [1]; [7] 95% | [1]; [8] 99% | [2]; [7] 94% | [2]; [8] 100% | [3]; [7] 95% | [3]; [8] 100% | [4]; [7] 89% | [4]; [8] 99% | [5]; [7] 98% | [5]; [8] 99% | [6]; [7] 97% | [6]; [8] 99%
inactive: [1]; at 50.0 µM 13.9% | [2]; at 50.0 µM 16.5% | [3]; at 50.0 µM 52.1% | [4]; at 50.0 µM -9.05% | [5]; at 50.0 µM 60.7% | [6]; at 50.0 µM 59.8%

FC1(F)C2=C(SC3=C(S2)C(F)(F)C3(F)F)C1(F)F
active: [1]; [8] 99% | [1]; at 50.0 µM 99.2% | [2]; [8] 98% | [2]; at 50.0 µM 70.5% | [3]; [8] 100% | [3]; at 50.0 µM 99.1% | [4]; [8] 95% | [4]; at 50.0 µM 74.9% | [5]; [8] 95% | [5]; at 50.0 µM 97.7% | [6]; [8] 97% | [6]; at 50.0 µM 97.7%
inactive: [1]; [7] 9% | [2]; [7] -4% | [3]; [7] 38% | [4]; [7] 6% | [5]; [7] -7% | [6]; [7] 19%

N#CC(/C=C/c1ccccc1)(NO)Nc1cccc(Cl)c1 (configuration not stated)
inactive: [1]; [7] 6% | [2]; [7] 32% | [3]; [7] 39% | [4]; [7] 10% | [5]; [7] 29% | [6]; [7] 23%
active: [1]; [8] 98% | [1]; at 50.0 µM 99.2% | [2]; [8] 99% | [2]; at 50.0 µM 99.6% | [3]; [8] 99% | [3]; at 50.0 µM 99.1% | [4]; [8] 99% | [4]; at 50.0 µM 98.8% | [5]; [8] 99% | [5]; at 50.0 µM 99.5% | [6]; [8] 99% | [6]; at 50.0 µM 99.5%

O=C1OC(c2ccccc2)(c2ccccc2)Cc2ccccc21
active: [1]; at 50.0 µM 94% | [2]; at 50.0 µM 96% | [3]; at 50.0 µM 91% | [4]; at 50.0 µM 91.3% | [5]; at 50.0 µM 90.8% | [6]; at 50.0 µM 94.8%
inactive: [1]; [7] -4% | [1]; [8] 20% | [2]; [7] -9% | [2]; [8] -4% | [3]; [7] -7% | [3]; [8] -16% | [4]; [7] -4% | [4]; [8] 7% | [5]; [7] -27% | [5]; [8] -13% | [6]; [7] -21% | [6]; [8] 8%

COC(=O)/C(=C/c1ccc(/C=C(/C(=O)O)c2ccc(OC)cc2)o1)c1ccccc1
inactive: [1]; [7] 3% | [1]; at 50.0 µM 8.35% | [2]; [7] 2% | [2]; at 50.0 µM 10.8% | [3]; [7] 0% | [3]; at 50.0 µM -3.5% | [4]; [7] 15% | [4]; at 50.0 µM 11.6% | [5]; [7] 0% | [5]; at 50.0 µM 1.7% | [6]; [7] 3% | [6]; at 50.0 µM 30.8%
active: [1]; [8] 99% | [2]; [8] 99% | [3]; [8] 99% | [4]; [8] 99% | [5]; [8] 99% | [6]; [8] 99%

O=C(Nc1ccc(S(=O)(=O)NC2CCCCC2)cc1)OC1CCCCCCC1
inactive: [1]; [7] 69% | [2]; at 50.0 µM 53.2% | [3]; [8] 40% | [4]; [7] 12% | [5]; at 50.0 µM 67% | [6]; [8] 58%
active: [1]; [8] 74% | [1]; at 50.0 µM 72% | [2]; [7] 99% | [2]; [8] 81% | [3]; [7] 72% | [3]; at 50.0 µM 77.6% | [4]; [8] 75% | [4]; at 50.0 µM 75% | [5]; [7] 92% | [5]; [8] 79% | [6]; [7] 90% | [6]; at 50.0 µM 76.7%
